# Data reported in PubChem BioAssay AID743335 (Broad Institute, 2014).
# Values without a mark were called inactive.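 Rule for the calls: active = cell killing, with a fitted half-maximal concentration at or below twice the top valid dose tested; inconclusive = flat curve with moderate signal loss, or a poor fit; inactive = effect in the rising direction, plus the rest.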
# Experiment: HEK293T cytotoxicity, dose response, cytotoxicity control, cell-based, ATP luminescence, dry powder, set 11 (AID 743335)
# Settings: HEK293T viability, ATP luminescence (CellTiter-Glo), 72 h; series mostly up to 15 µM; activity change, negative = cytotoxicity: at the top concentration
row,Compound,"activity change, negative = cytotoxicity"
1,CN(C)CCCN(Cc1cc2ccccc2[nH]c1=O)C(=O)NCc1ccccc1,-7.88%
2,Cc1csc(NC(=O)c2cc(S(=O)(=O)N(C)C)ccc2N2CCCC2)n1,-9.89%
3,CN(C)S(=O)(=O)c1ccc(N2CCCC2)c(C(=O)Nc2cccc(F)c2)c1,-17.6%
4,Cc1cnc(NC(=O)c2cc(S(=O)(=O)N3CCCCC3)ccc2N2CCCC2)s1,2.61%
5,CN(C)S(=O)(=O)c1ccc(N2CCCC2)c(C(=O)Nc2nccs2)c1,0.72%
6,Cc1cnc(NC(=O)c2cc(S(=O)(=O)N3CCCC3)ccc2N2CCCC2)s1,-2.37%
7,Cc1cnc(NC(=O)c2cc(S(=O)(=O)N(C)C)ccc2N2CCC2)s1,0.864%
8,COc1ccc2sc(NC(=O)c3cc(S(=O)(=O)N(C)C)ccc3N3CCCC3)nc2c1,4.68%
9,CCN(CC)c1ccc(S(=O)(=O)N(C)C)cc1C(=O)Nc1ncc(C)s1,-14.2%
10,Cc1cnc(NC(=O)c2cc(S(=O)(=O)N(C)C)ccc2N2CCCC2)s1,-25.8%
11,Cc1cnc(NC(=O)c2cc(S(=O)(=O)N3CCOCC3)ccc2N2CCCC2)s1,-2.27%
12,CN(C)CCCN(Cc1cc2ccccc2[nH]c1=O)C(=O)Nc1ccccc1,-18.9%
13,COc1ccc2nc(NC(=O)c3cc(S(=O)(=O)N(C)C)ccc3N3CCCC3)sc2c1,-15.4%
14,Cc1ccc(NC(=O)c2cc(S(=O)(=O)N(C)C)ccc2N2CCCC2)cc1,-8.27%
15,CN(C)S(=O)(=O)c1ccc(N2CCCC2)c(C(=O)Nc2nc3ccccc3s2)c1,-6.3%
16,Cc1cnc(NC(=O)c2cc(S(=O)(=O)N(C)C)ccc2C2CCCC2)s1,-12.9%
17,Cc1cnc(NC(=O)c2cc(S(=O)(=O)N(C)C)ccc2N(C)C)s1,-17.5%
18,COc1cccc2sc(NC(=O)c3cc(S(=O)(=O)N(C)C)ccc3N3CCCC3)nc12,-2.09%
19,CN(C)S(=O)(=O)c1ccc(N2CCCC2)c(C(=O)Nc2ccccc2)c1,-12.8%
